# Most compounds without a hit are left out; they make up all but 7.6% or so of the library.
# PLAP activator: human PLAP activation. 96,000 compounds, 1.2% hits. P05187. purified PLAP enzyme, luminescent substrate read-out; active compounds read high. activation fold at 20 µM; in the data active means activation fold above about 2
# Target sequence (P05187 whole entry, looked up): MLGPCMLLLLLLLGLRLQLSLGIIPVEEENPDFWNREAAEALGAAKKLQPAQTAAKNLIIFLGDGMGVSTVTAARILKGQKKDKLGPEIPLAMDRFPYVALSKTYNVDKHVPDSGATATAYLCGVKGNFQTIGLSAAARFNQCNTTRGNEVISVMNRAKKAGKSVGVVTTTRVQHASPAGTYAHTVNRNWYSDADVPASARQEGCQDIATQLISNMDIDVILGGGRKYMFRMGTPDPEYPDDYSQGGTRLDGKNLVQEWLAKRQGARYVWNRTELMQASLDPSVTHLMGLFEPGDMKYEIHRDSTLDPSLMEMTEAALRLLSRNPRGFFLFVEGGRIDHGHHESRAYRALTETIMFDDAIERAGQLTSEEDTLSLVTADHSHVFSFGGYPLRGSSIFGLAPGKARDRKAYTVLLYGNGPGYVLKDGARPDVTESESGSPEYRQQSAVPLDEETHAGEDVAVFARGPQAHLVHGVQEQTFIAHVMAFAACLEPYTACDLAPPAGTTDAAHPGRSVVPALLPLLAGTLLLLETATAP
# M1 antagonist: antagonists of rat M1 muscarinic receptor | B-score at 10 µM | CHO-M1 cells, Fluo-4 calcium, ACh EC80 antagonist mode; active compounds read low | 64,000 compounds, 3.4% hits | P08482;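 active means calcium fluorescence response, raw or row-and-column corrected B-score, differing from the plate sample mean either way at a set confidence level, mostly lower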
# Cav3 T inh: blocks human Cav3.2 T-type calcium channel; 100,000 compounds, 4% hits; Cav3.2-expressing cells, Fluo-4 calcium fluorescence FDSS; active compounds read low; O95180; B-score at 10 µM;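 active means single-dose well whose peak fluorescence ratio is a statistical outlier from its plate by either plate-standardised score or position-corrected B-score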
# M1 agonist: activates the M1 muscarinic receptor | CHO-M1 cells, Fluo-4 calcium fluorescence, agonist mode; active compounds read high | B-score at 10 µM | 64,000 compounds, 3% hits | AID 626;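 active means fluorescence rise, raw or as B-score row- and column-corrected plate score, outside the 99.7% band of its plate's samples, either direction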
# Active calls of the source: *; nt = no result given.
SMILES,PLAP activator,M1 antagonist,Cav3 T inh,M1 agonist
COc1ccc(CC(=O)Nc2oc(-c3ccccc3)c(-c3ccccc3)c2C#N)cc1OC,nt,0.349,-5.56*,0.63
CCOC(=O)C(C(=O)Nc1ccc(C)cc1)C1CCCCC1 (centres undefined),0.9,nt,0.745,nt
CC(Sc1nc2ccccc2n1C)C(=O)NC(c1ccccc1)c1ccccc1 (centres undefined),nt,nt,-9.34*,nt
Cc1ccc2nsnc2c1S(=O)(=O)N(Cc1cc2cccc(C)c2[nH]c1=O)CC1CCCO1 (centres undefined),0.7,-3.17*,-0.297,13*
CN(/C(=N\S(=O)(=O)c1ccccc1)C(F)(F)F)c1ccccc1,1,nt,nt,nt
Cc1nc2cc(NC(=O)Nc3nccs3)ccc2n1C,2*,0.0734,-0.183,0.429
O=C(CSc1nc2scc(-c3ccco3)c2c(=O)n1-c1ccccc1)NCC1CCCO1 (centres undefined),1.4,0.179,-2.91,-0.0986
CCn1c(=O)cc(SCC(=O)N2CCN(c3ccccc3F)CC2)c2ccccc21,1.3,nt,-3.36,nt
CCC(=O)N1CCN(c2ccc(NC(=O)COc3ccccc3Cl)cc2)CC1,1.6,nt,-0.932,nt
CCOc1ccc(NC(=O)c2cccc(OC(=S)N3CCC(C)CC3)c2)cc1,1.1,nt,-4.28*,nt
O=C(Nc1ccc(N2CCCCC2)c(Cl)c1)c1ncn[nH]1,1.4,1.28,-0.185,0.00778
COc1cc(NC(=O)c2ccc(COCC(F)(F)F)cc2)cc(OC)c1OC,1,nt,1.31,nt
COc1ccc(C(c2nnnn2C2CCCCC2)N2CCN(c3ccc(OC)cc3)CC2)cc1 (centres undefined),1.8,0.182,-6.4*,0.771
CCn1cnc2cc(NCc3ccncc3)ccc21,0.9,-1.46,0.896,0.551
CCOc1ccc(NC(=O)CN(C)CC(=O)NC2CCCc3ccccc32)cc1OCC (centres undefined),1.6,0.107,0.246,-0.207
Cc1ccc(OC(C)C)c(CN(CCO)CCO)c1,0.8,nt,0.272,nt
Cc1cc(N2CCC(C)CC2)nc(SCC(=O)c2ccccc2)n1,nt,nt,-4.67*,nt
COCCCNC(=O)c1ccc2c(c1)OCO2,1,-0.0402,nt,0.214
CCOC(=O)c1nnn(-c2nc(OC)nc(N3CCCCC3)n2)c1-c1ccccc1,1.4,nt,-6.1*,nt
CCN(c1cccc(C)c1)c1nc2ccsc2c(=O)s1,0.8,nt,-0.742,nt
Cc1cc(NC(=O)CS(=O)(=O)c2cn(Cc3ccccc3Cl)c3ccccc23)no1,1.2,3.66*,-2.07,0.0806
CCCNC(=O)Nc1ccc2c(c1)nc(C)n2C,1,nt,0.879,nt
O=C(c1ccco1)N(Cc1ccc([N+](=O)[O-])cc1)c1ccc(Cl)cc1,0.9,nt,-6.94*,nt
COc1ccc(S(=O)(=O)Nc2cc(C(C)C)c(O)cc2C)cc1,1,-0.00744,-4.82*,-1.03
O=C(CCSc1ccc(Cl)cc1)N1CCN(c2ncccn2)CC1,1.4,0.0266,-4.73*,0.763
SMILES,PLAP activator,M1 antagonist,Cav3 T inh,M1 agonist
COc1ccc(C2CC(c3ccccc3)n3nnnc3N2)cc1 (centres undefined),0.8,nt,-0.0124,nt
COc1ccc(OC)c(Nc2cc(C)nc3ccccc23)c1,0.7,-0.0326,-0.0948,0.331
N#Cc1c(NC(=O)COC(=O)C2CC3C=CC2C3)oc(-c2ccccc2)c1-c1ccccc1 (centres undefined),1.6,0.000579,-6*,-0.0387
Cc1ccc2oc(=O)n(CCOc3ccccc3Cl)c2c1,0.7,0.218,-0.0506,-0.133
CCCSc1nc(NCc2ccco2)c2c3c(sc2n1)COC(C)(C)C3,1,nt,-5.64*,nt
Cc1ccc(S(=O)(=O)c2ccc(Oc3cccc(C)c3)cc2)cc1,1.1,nt,-2.06,nt
COc1nc(NCCc2ccc(OC)c(OC)c2)nc(OC)n1,1.1,-0.57,nt,0
CCN1CCN(Cc2nc3c(c(=O)n(C)c(=O)n3C)n2Cc2ccc(Cl)cc2Cl)CC1,nt,0.78,nt,-0.614
COc1cccc(/C=N/NC(=O)CCc2c(C)n[nH]c2C)c1,2.1*,nt,-0.47,nt
Cc1nn(-c2ccccc2)c(C)c1C(=O)OCC(=O)N1CC(=O)Nc2ccccc21,1.2,0.331,0.755,-0.148
COc1ccccc1OCCSc1nnnn1-c1ccc(C)cc1,1.1,-0.197,-5.01*,0.819
CC(=O)Nc1cccc(NC(=O)c2c(-c3c(Cl)cccc3Cl)noc2C)c1,1.5,0.194,0.169,0.0117
O=C(c1ccco1)N1CCN(C(c2cccs2)c2nnnn2C2CCCC2)CC1 (centres undefined),1.4,nt,0.157,nt
CCOc1cc(CNCc2ccccn2)ccc1OCC(=O)NC1CCCCC1,2*,nt,1.44,nt
C#CCOC(=O)c1ccccc1C(=O)n1nnc2ccccc21,1,0.34,0.63,-2.27*
CCOc1cc(C)c(Cl)cc1S(=O)(=O)N(C)C,1,0.144,-1.55,0.617
CC(C)CN1C(=S)SC(C)(C)C1n1oc(=O)n(-c2ccc(Cl)cc2)c1=O (centres undefined),0.8,nt,-4.07*,nt

# Compound activity: PubChem, several laboratories
